Pin1 inhibitor – human Pin1 inhibition; Potency, µM (top dose mostly 115 µM), inactives show at the top dose activity, negative = inhibition, actives largely listed as inhibitors; Q13526; actives 0.009% (n = 390,000); AID 504891; Pin1 FP peptide displacement, HiFluor488, 10 min; active = well fitted inhibition curve with a large enough effect in the polarisation, with a control signal flat, not every such curve was filed as active; inconclusive = small, poorly fitted or top-dose-only effect, or effect the other way, or a change in a side signal; inactive = no such curve, though single readings can be large or run the other way; the % refers to the polarisation; also: % is scaled to controls: 0 for no effect and ±100 for the full control effect
Target sequence (Q13526 whole entry, looked up): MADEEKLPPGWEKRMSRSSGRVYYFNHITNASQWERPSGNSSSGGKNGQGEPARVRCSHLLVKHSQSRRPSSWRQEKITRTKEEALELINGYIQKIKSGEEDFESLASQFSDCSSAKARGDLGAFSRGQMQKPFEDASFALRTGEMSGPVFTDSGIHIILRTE
Nrf2 block – Nrf2 pathway inhibition. A549 ARE-Fluc reporter, luciferase luminescence, 18-24 h. Potency, µM (series often up to 46 µM), without a hit: at the highest dose activity change, negative = inhibition, most hits filed as inhibitors. actives 2.1% (n = 360,000); also: % is scaled to controls: 0 for no effect and ±100 for the full control effect; nearly all actives have a fitted effect of over 60% in size
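Reporter: ARE-Fluc in A549. Exposure: 18-24 h, 37 °C, 5% CO2, 5% FBS OPTI-MEM. Readouts: fluorescent cytotoxicity (CellTiter-Fluor), then luminescent Nrf2 signal after BugLite.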
Nrf2 ARE act – activates Nrf2 signaling | AREc32 ARE-luciferase reporter (MCF7-derived line), luminescence, 24 h | Potency, µM (top dose mostly 46.1 µM), for the others: at the highest dose activation, actives largely listed as activators | actives 0.31% (n = 410,000) | AID 624171; also: % of control where 0% means no effect; nearly all actives have a fitted effect of over 65% in size
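AREc32 cells carrying an ARE-driven firefly luciferase, 1000 cells/well in OPTI-MEM with 5% FBS, dosed after overnight attachment and incubated 24 hr at 37 deg C. Steady-Glo luminescence read after 30 min at RT.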
A549 tox-1 – counter-screen for Nrf2 inhibitors: cytotoxicity in A549 cells. Potency, µM (highest dose often 46 µM), inactives show at the top dose activity change, negative = cytotoxicity, usual class: inhibitors. A549 ARE-Fluc cells, CellTiter-Fluor viability, 18-24 h. actives 0.16% (n = 390,000); also: % is scaled to controls: 0 for no effect and ±100 for the full control effect
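Cytotoxicity counterscreen: CellTiter-Fluor fluorescence was measured in A549 ARE_Fluc cells after 18-24 h of compound exposure in a concentration series. The subsequent BugLite luminescent read reports ARE-luciferase activity.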
FLuc enzyme inh – firefly luciferase inhibition, Nrf2 hit validation. shares compounds with Nrf2 block. purified firefly luciferase, luminescence inhibition. Potency, µM (top dose mostly 57.5 µM), for the others: top-dose activity change, negative = inhibition, hits mostly inhibitors. actives 4% (n = 1,400). AID 720522; also: % is scaled to controls: 0 for no effect and ±100 for the full control effect; nearly all actives have a fitted effect of over 65% in size
Target sequence (P08659 whole entry, looked up): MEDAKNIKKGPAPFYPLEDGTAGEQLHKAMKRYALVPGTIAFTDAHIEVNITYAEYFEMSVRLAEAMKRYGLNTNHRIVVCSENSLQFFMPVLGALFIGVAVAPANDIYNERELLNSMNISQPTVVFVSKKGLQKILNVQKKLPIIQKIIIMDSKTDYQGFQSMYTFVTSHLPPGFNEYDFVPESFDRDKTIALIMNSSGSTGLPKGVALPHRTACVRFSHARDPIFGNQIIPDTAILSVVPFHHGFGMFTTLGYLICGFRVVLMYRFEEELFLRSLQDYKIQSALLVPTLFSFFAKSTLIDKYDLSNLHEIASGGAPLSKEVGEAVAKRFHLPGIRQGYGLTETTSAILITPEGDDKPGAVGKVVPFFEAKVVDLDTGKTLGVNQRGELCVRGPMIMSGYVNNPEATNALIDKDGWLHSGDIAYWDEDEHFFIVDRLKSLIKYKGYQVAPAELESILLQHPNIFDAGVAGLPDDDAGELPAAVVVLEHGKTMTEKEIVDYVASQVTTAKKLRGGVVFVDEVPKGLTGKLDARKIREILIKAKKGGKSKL
A549 tox-2 – counter-screen for Nrf2 inhibitors: cytotoxicity in A549 ARE cells; A549 ARE-Fluc cells, cytotoxicity counterscreen; actives 2% (n = 1,400); Potency, µM (highest dose often 46.1 µM), inactives show at the highest dose activity change, negative = cytotoxicity, hits mostly inhibitors; shares compounds with Nrf2 block; AID 720523;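 also: cells exposed to compounds for 18 to 24 hours; % is scaled to controls: 0 for no effect and ±100 for the full control effect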
Nrf2 ARE inh – confirmation of Nrf2 inhibitors in A549 ARE reporter cells; shares compounds with Nrf2 block; A549 ARE-firefly luciferase reporter, luminescence; Potency, µM (highest dose often 46.1 µM), for the others: at the highest dose activity change, negative = inhibition, hits mostly inhibitors; actives 74% (n = 1,400); AID 720524; also: % is scaled to controls: 0 for no effect and ±100 for the full control effect; nearly all actives have a fitted effect of over 65% in size
An asterisk follows results filed as active; ? = inconclusive; · = not tested or not shown; ! = not confirmed by another sample; [ ] = another dose, or the depositor's remark. Rows were chosen to be rich in hits. Some 2.2% of all compounds tested hit in one or more screens of this group. Unless noted, calls follow the shape of the dose curve; as a rule, active = well fitted curve in the direction sought with a large enough effect; inconclusive = small, poorly fitted or top-dose-only effect, or another doubt; inactive = no such curve, though single readings can be large; an effect the other way counts as inactive or inconclusive. Potency is read from the fitted curve at half-maximal effect.

SMILES	Pin1 inhibitor	Nrf2 block	Nrf2 ARE act	A549 tox-1	FLuc enzyme inh	A549 tox-2	Nrf2 ARE inh
C=C(c1nc2ccccc2s1)C1Cc2cccc3c2N(CCC3)C1 (stereo not drawn)	·	·	·	·	12µM*	-72%	2.6µM*
O=S(=O)(c1ccccc1)N1CCC(O)(CSc2ccc(Cl)cc2)CC1	-3%	9.2µM*	0%	-9%	3%	-4%	·
Cc1cc(C)c(C)c(S(=O)(=O)N2CCN(S(=O)(=O)c3ccc4c(c3)OCCO4)CC2)c1C	1%	-12%	·	0%	·	·	·
Cc1ccnc2c1ccc1cccnc12	-1%	?	18%	?	-17%	?	·
COc1ccc(NS(=O)(=O)c2cccc(NC(=O)c3ccc(Cl)nc3)c2)cc1	1%	0.58µM*	0%	?	0%	-5%	1.6µM*
CC1CCCCN1C(=O)COC(=O)c1ccc(S(C)(=O)=O)c([N+](=O)[O-])c1 (stereo not drawn)	2%	-3%	·	-5%	·	·	·
CC(C)(C)c1ccc(C(=O)N2CCCCCC2=O)cc1	4%	9.2µM*	-2%	-8%	?	-11%	3.7µM*
C1=C2C[N+]3(CCCC3)CC2Cc2ccc3ccccc3c21 (stereo not drawn)	1%	2.1µM*	-2%	-17%	-1%	-13%	7.3µM*
COc1cccc(CNC(=O)CCn2c(=O)c3cccn3c3cccnc32)c1	-1%	1.2µM*!	?	1%	-2%	-3%	7%
Cc1csc(C)[n+]1CCC1CCCCC1	·	·	·	·	4%	-8%	15µM*
CCCN1CNc2c(c(=O)[nH]c(=S)n2CCc2cccc(Cl)c2Cl)C1	1%	-21%	·	3%	·	·	·
Cc1nnsc1C(=O)Nc1ccc(S(=O)(=O)N2CCC(C)CC2)cc1	0%	9.2µM*	0%	-15%	-1%	0%	5.2µM*
CC(C)(C)c1ccc(-n2ncc3c2CCCC3NC(=O)C2(C(N)=O)CC2)cc1 (stereo not drawn)	-3%	1.3µM*	0%	-7%	-17%	-7%	·
COCCN(CCOC)c1ncnc2c1c(-c1ccccc1)cn2-c1ccc(C)c(Cl)c1	?	·	7%	19%	·	·	·
O=[S+]1([O-])N=C(Oc2cccnc2)c2ccccc21	2%	11%	·	-2%	·	·	·
COc1ccc(-c2csc3nc(-c4cccnc4)nc(N4CCC(C(N)=O)CC4)c23)cc1OC	8%	-16%	11%	5%	·	·	·
CN(Cc1ccc(OC(F)F)cc1)C(=O)c1ccc(S(=O)(=O)N(C)c2ccccc2)cc1	4%	?	1%	-6%	·	·	·
CN(c1ccccc1)c1nc(C#N)nc(N2CCOCC2)n1	3%	8.2µM*	·	-8%	-23%	-12%	?
Cc1ccc(Cn2nc(C)c(NC(=O)CSc3nc4c(c(C(F)(F)F)n3)CCc3ccccc3-4)c2C)cc1	-1%	9%	0%	-4%	·	·	·
COc1ccc(Nc2nc(-c3ccc(C)cc3)nc3ccccc23)c(OC)c1	12%	·	-1%	14%	·	·	·
CC1CCCN(S(=O)(=O)c2cc(C(=O)NCCc3ccc(S(N)(=O)=O)cc3)ccc2Cl)C1 (stereo not drawn)	4%	4.1µM*	0%	?	1%	-26%	12µM*
Cc1ccc(S(=O)(=O)N(Cc2ccccc2)c2ccccc2C(=O)NCc2ccco2)cc1	31%	5.2µM*	7%	?	-10%	-17%	9%
COc1ccc(C2=Nn3c(nnc3-c3ccccc3OC)SC2)c(OC)c1	2%	19%	·	2%	·	·	·
COc1ccc(CNC(=O)c2ccc(Cl)c(S(=O)(=O)N3CCOCC3)c2)cc1OC	-2%	1.3µM*	-1%	?	0%	5%	·
Nc1nncn1C(=O)c1ccc(Cl)cc1Cl	-2%	1.6µM*	-2%	-1%	-10%	-20%	·
SMILES	Pin1 inhibitor	Nrf2 block	Nrf2 ARE act	A549 tox-1	FLuc enzyme inh	A549 tox-2	Nrf2 ARE inh
O=c1[nH]c(=O)n([C@@H]2O[C@H](CO)[C@@H](O)[C@H]2O)cc1F	·	·	·	·	0%	?	46%
C=CCOC(/C=C/c1ccccc1)CC (stereo not drawn)	2%	16%	·	8%	·	·	·
O=C1/C(=C/c2ccccn2)COc2ccccc21	2%	37%	19%	3%	·	·	·
NNC(=O)c1ccc(CSc2nc3ccccc3s2)cc1	-7%	10%	11%	8%	·	·	·
O=C(Nc1nc(-c2ccncc2)cs1)c1ccco1	?	10%	?	-8%	·	·	·
O=C(Nc1ccc(-c2nnc3n2CCCCC3)cc1)c1cc2ccccc2o1	-11%	-27%	1%	-5%	·	·	·
Cc1cc2ccccc2c[n+]1C1CCCCC1	·	·	·	·	0%	-8%	1.3µM*
COc1ccc(S(=O)(=O)N2CCC(C(=O)Nc3ccc(Oc4ccccc4)cc3)CC2)cc1	-13%	?	0%	0%	-1%	-14%	?
CC1(C)CC2CC(C)(CN2S(=O)(=O)c2ccc(C(=O)Nc3ccc(Cl)c(S(=O)(=O)N4CCOCC4)c3)cc2)C1 (stereo not drawn)	10%	5.2µM*	1%	-11%	-1%	-11%	7.3µM*
Cc1nnc(SC(C)C(=O)Nc2ccc(Cl)cn2)n1Cc1ccccc1 (stereo not drawn)	0%	9.2µM*	0%	?	-1%	-2%	?
COc1ccc(C(=O)C/C(=C\C(=O)c2ccc(C)cc2)c2ccccc2)cc1	21%	2.6µM*	0%	?	0%	-27%	12µM*
Cn1c(=O)n(-c2ccc(C(C)(C)C#N)cc2)c2c3cc(-c4cnc5ccccc5c4)ccc3ncc21	·	·	·	·	0%	?	0.92µM*
O=S(=O)(NCc1ccncc1)c1ccc(Br)s1	-6%	1.5µM*	0%	-24%	-1%	-4%	1.5µM*
Cc1ccc(S(=O)(=O)N2CCCCC2CCNC(=O)C(=O)NCc2cccnc2)cc1 (stereo not drawn)	-6%	0%	0%	-18%	·	·	·
COC(=O)CCn1nnc(-c2ccc(C(C)C)cc2)n1	-2%	0.52µM*	-2%	-1%	11µM*	-1%	0.58µM*
CN(CCc1ccccc1)C(=O)c1ccc(NC(=O)Cc2ccc(NC(=O)C3CCCN(C(=O)CCc4ccccc4)C3)cc2)cc1 (stereo not drawn)	?	1.3µM*	0%	-11%	-3%	-9%	4.1µM*
CCN1CCN(C(c2cccc(OC)c2)c2c(O)cc(C)n(Cc3ccco3)c2=O)CC1 (stereo not drawn)	-5%	·	2%	15%	·	·	·

Bioassay records as filed in PubChem.
